From PubChem BioAssay
Shown are actives, neighbours in structure and some others; about 2.8% of the full set was active somewhere.
Pol beta inh = qHTS Assay for Inhibitors of DNA Polymerase Beta; 340,000 compounds, 1.3% hits; AID 485314, 2010; P06746; Potency, µM (highest dose often 114 µM), for the others: top-dose activity change, negative = inhibition, most hits filed as inhibitors; Pol beta primer extension/strand displacement, fluorescence kinetic; note: potency is the fitted concentration of half-maximal effect; % is set by controls: 0 for no effect and ±100 for the full control effect
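Reaction started by 50 nM substrate onto compound-treated Pol beta (10 nM, 15 min preincubation, room temperature); plates read at 0 min and 10 min. Normalized concentration-effect data fitted by four-parameter Hill equation.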
PI5P4K alpha inh = qHTS for Inhibitors of phosphatidylinositol 5-phosphate 4-kinase (PI5P4K); 330,000 compounds, 1.2% hits; AID 652105, 2013; Phosphatidylinositol 5-phosphate 4-kinase type-2 alpha (Homo sapiens), P48426; max response, %; PI5P4Kalpha enzyme, ADP-Glo luminescence, 60 min; hits give low values; active = max response of -50% or lower; inconclusive = between -30% and -50%; inactive = -30% or higher; note: value at the top dose of about 77 µM; % is set by controls: 0 for no effect and ±100 for the full control effect
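Human PI5P4Kalpha with substrate in 0.038 M HEPES pH 7.4, 0.28 mM EGTA, 0.1% CHAPS, 5% DMSO; reaction started with 5 microM ATP (final), 60 min at room temperature. ADP formed read by ADP-Glo luminescence.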
POLH inh = qHTS for Inhibitors of Polymerase Eta. recombinant Pol eta, fluorescent DNA replication assay. DNA polymerase eta (Homo sapiens), Q9Y253. Potency, µM (series often up to 114 µM), without a hit: at the top dose activity change, negative = inhibition, usual class: inhibitors. 390,000 compounds, 1.2% hits; note: potency is the fitted concentration of half-maximal effect; % is set by controls: 0 for no effect and ±100 for the full control effect
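Fluorescent replication assay: 50 nM final substrate added after a 15 min room-temperature compound preincubation with 10 nM enzyme. Signal taken at 0 min and again at 10 min.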
POLK inh = qHTS for Inhibitors of Polymerase Kappa | purified Pol kappa, fluorescent DNA synthesis assay, 10 min | Potency, µM (doses to about 107 µM), for inactives: top-dose activity, negative = inhibition, hits mostly inhibitors | 400,000 compounds, 0.53% hits | DNA polymerase kappa (Homo sapiens), Q9UBT6; note: potency is the fitted concentration of half-maximal effect; % is set by controls: 0 for no effect and ±100 for the full control effect
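Pol kappa 10 nM + cpd, 15 min RT; start w/ substrate 50 nM final; fluorescence kinetic read, 0 and 10 min. Neg ctrl: buffer, no enzyme.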
WRN helicase inh = qHTS for Inhibitors of WRN Helicase; Potency, µM (top dose mostly 114 µM), without a hit: at the top dose activity change, negative = inhibition, most hits filed as inhibitors; Bifunctional 3'-5' exonuclease/ATP-dependent helicase WRN (Homo sapiens), Q14191; WRN helicase unwinding, fluorescent forked duplex, kinetic; 360,000 compounds, 0.46% hits; note: potency is the fitted concentration of half-maximal effect; % is set by controls: 0 for no effect and ±100 for the full control effect; nearly all actives have a fitted effect of over 55% in size
Target sequence (Q14191 whole entry, looked up): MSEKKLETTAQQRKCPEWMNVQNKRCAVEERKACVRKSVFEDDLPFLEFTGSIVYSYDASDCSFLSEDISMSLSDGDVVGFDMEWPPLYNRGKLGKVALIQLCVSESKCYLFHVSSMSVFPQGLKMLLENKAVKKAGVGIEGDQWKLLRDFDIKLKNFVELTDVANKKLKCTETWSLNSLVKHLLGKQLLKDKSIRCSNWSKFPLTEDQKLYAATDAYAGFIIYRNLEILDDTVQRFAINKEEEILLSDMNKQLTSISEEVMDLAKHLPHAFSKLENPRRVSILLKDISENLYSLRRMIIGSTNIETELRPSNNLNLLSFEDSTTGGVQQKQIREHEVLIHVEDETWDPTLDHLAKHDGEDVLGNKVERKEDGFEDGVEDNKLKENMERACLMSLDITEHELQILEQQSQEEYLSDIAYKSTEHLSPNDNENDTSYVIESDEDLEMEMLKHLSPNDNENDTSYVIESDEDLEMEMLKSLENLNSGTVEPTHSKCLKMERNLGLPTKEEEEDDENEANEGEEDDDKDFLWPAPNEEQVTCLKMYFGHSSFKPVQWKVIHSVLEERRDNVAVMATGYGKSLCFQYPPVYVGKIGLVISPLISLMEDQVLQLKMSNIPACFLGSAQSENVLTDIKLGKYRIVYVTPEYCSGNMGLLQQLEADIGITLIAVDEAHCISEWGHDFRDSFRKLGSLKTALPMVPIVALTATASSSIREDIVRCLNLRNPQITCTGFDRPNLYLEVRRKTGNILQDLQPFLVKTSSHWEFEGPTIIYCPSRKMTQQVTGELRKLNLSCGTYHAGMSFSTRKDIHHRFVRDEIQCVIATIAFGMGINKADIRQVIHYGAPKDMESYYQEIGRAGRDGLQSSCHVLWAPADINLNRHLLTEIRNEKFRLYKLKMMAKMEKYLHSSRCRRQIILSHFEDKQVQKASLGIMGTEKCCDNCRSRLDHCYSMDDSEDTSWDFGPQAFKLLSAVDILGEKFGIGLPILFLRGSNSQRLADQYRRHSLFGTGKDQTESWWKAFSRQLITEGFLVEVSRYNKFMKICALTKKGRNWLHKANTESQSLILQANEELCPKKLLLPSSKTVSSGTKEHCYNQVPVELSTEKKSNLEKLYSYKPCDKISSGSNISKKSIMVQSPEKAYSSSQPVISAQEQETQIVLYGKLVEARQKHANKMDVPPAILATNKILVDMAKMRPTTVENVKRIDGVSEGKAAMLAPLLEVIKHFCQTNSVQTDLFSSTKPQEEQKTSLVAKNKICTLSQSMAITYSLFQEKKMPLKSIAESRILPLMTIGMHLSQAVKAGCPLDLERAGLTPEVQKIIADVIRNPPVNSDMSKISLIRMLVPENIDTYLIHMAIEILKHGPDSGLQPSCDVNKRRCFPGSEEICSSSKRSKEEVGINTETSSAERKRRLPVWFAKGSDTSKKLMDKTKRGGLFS
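Primary qHTS, 1536-well format. 20 nM WRN + compound, 15 min RT; start with 100 nM forked fluorophore/quencher duplex, 2 mM ATP (final); kinetic read ex 525/em 598 nm.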
Pol iota inh = qHTS for Inhibitors of Polymerase Iota; DNA polymerase iota (Homo sapiens), Q9UNA4; Pol iota fluorescent replication assay, 10 min; Potency, µM (titrated, usually from 115 µM), for the others: at the highest dose activity, negative = inhibition, most hits filed as inhibitors; 390,000 compounds, 1% hits; note: potency is the fitted concentration of half-maximal effect
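Pol iota at 10 nM preincubated 15 min with compounds at room temperature; reaction started with fluorescent substrate, 50 nM final. Fluorescence read kinetically at 0 and 10 min; buffer-only wells as negative control.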
* hit, by the source's call; ? = inconclusive; · = no result given; ! = a repeat was not active; [ ] = dose if it differs, or a comment. Unless noted, calls come from the whole dose curve; as a rule, active = well fitted curve in the direction sought with a large enough effect; inconclusive = small, poorly fitted or top-dose-only effect, or another doubt; inactive = no such curve, though single readings can be large; an effect the other way counts as inactive or inconclusive.

SMILES	Pol beta inh	PI5P4K alpha inh	POLH inh	POLK inh	WRN helicase inh	Pol iota inh
O=S(=O)(NCc1nc2cccnc2n1Cc1ccc(F)cc1)c1ccc2c(c1)CCCC2	1%	·	10%	-9%[60.1 µM]	·	0%
CCOC(=O)c1c(C)n(S(=O)(=O)c2ccc(C)cc2)c2ccc(NS(=O)(=O)c3ccc(C)cc3)cc12	6%	·	-19%	3%	·	30%
Oc1[nH]c2ccccc2c1N=NC(=S)N1CCOCC1	-2%	-28	-9%	2%	-5%	30%
COc1cccc2sc3ccc(NCc4ccc5c(c4)OCO5)cc3c(=O)c12	?	-25	-6%	79µM*	-19%	16µM*
O=C1CC(C(=O)Nc2ccccc2)S/C(=N\NC(=O)c2ccccc2Cl)N1 (stereo unspecified)	98%	-1	-11%	-6%	-7%	-29%
Nc1nc(N2CCN(C(=O)c3ccco3)CC2)nc2ccccc12	28%	0	3%	-21%	3%	17%
COc1ccccc1-c1c(C)nn2c(N3CCN(c4ccc(F)cc4)CC3)cc(C)nc12	1%	·	-5%	-14%[60.1 µM]	·	5%
Cc1cccc(Nc2nn3c(=O)c4cc5c(cc4nc3s2)OCO5)c1	3.2µM*	·	-5%	-8%	·	-2%
C=CCn1c(C)cc(C(=O)COC(=O)c2ccc3c(c2)NC(=O)CS3)c1C	40µM*	?	?	?	-5%[11.6 µM]	?
O=C(COc1ccc(F)cc1)OCc1cc(=O)n2nc(-c3cccs3)sc2n1	?	·	-10%	?	·	?
COc1ccc(C(=O)NCc2ncccc2C)cc1OC1CCN(C(C)=O)CC1	27%	1	-12%	-6%	-4%	?
O=C1C=CC(=O)N1CCCCCCN1C(=O)C=CC1=O	0%	-58*	?	-16%	20µM*	-37%
O=S(=O)(c1ccc2oc(=S)[nH]c2c1)N1CCOCC1	·	-69*	0%	-3%	?	12%
S=c1[nH]c2ncccc2o1	2%	·	-13%	-12%	5%	-18%
CCn1c(SCC(=O)Nc2ccc(N3CCOCC3)cc2)nnc1C1CC1	·	3	-17%	-4%	5%	16%
O=C(O)C1CSC(c2ccco2)N1 (stereo unspecified)	8.9µM*	-80*	10µM*	18µM*	14µM*	?
Cc1cccc(Nc2n[nH]c(=S)s2)c1C	7%	·	7%	-9%	-15%	-14%
Cc1ccc(SCCC(=O)OC(C(=O)NC(N)=O)C(C)C)cc1 (stereo unspecified)	-17%	-67*	-7%	-7%	-29%	79%
C=CCSC1=N/C(=C\c2cc(OCC)c(OC(C)=O)c([N+](=O)[O-])c2)C(=O)S1	20µM*	-72*	?	32µM*	16%	20µM*
Cc1cc(NS(=O)(=O)c2ccc(NC(=O)C(F)(F)F)cc2)nc(C)n1	56µM*	-2	3%	-6%	14%	24%
CSCC[C@H](NC(=O)[C@H](CC(C)C)NC(=O)CCNC(=O)[C@@H](NC(=O)[C@H](Cc1ccccc1)NC(=O)[C@H](CO)NC(=O)[C@@H](N)CC(=O)O)C(C)C)C(N)=O	·	·	·	18%[60.1 µM]	·	·
O=C(Cc1cccnc1)N[C@@H]1CC[C@H](CCn2cc(Cc3ccccc3)nn2)O[C@@H]1CO	·	-3	·	·	6%	·
CC1(N2CCOCC2)CC2(O)C(=[N+]1[O-])CCc1c2no[n+]1[O-] (stereo unspecified)	2%	-19	18µM*	?	?	?
